GDH-TPI inh: counter-screen for M. tuberculosis FBA inhibitors: GDH-TPI coupled enzymes; GDH-TPI coupled enzyme counterscreen, NADH absorbance; inhibition, % at 4.8 µM; actives 1.2% (n = 360,000); in the data active means inhibition above about 30%;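 further: 0% = DMSO wells and 100% = wells lacking the enzyme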
UGM FP inh: inhibitors of M. tuberculosis UDP-galactopyranose mutase; P9WIQ1; purified UGM, fluorescence polarization probe displacement; inhibition, % at 10 µM; actives 0.06% (n = 320,000); AID 504406; in the data active means inhibition above about 10%, passing the limit was not always enough
Mtb bLac sens: beta-lactam sensitization of Mtb H37Rv; M. tuberculosis H37Rv growth with meropenem, percent inhibition; inhibition, % at 25 µM; actives 0.27% (n = 330,000); AID 434955; call rule not given here;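 further: growth measured after seven days incubation then overnight dye step; 0% = bacteria only wells and 100% = bacteria with antibiotic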
Rv3671c inh: Rv3671c (M. tuberculosis) protease inhibition | inhibition, % at 5.96 µM | P9WHR9 | actives 0.048% (n = 320,000); in the data active means inhibition above about 38%;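 further: extracellular domain of Rv3671c used as enzyme; 0% = enzyme with DMSO and 100% = no enzyme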
Target sequence (P9WHR9 whole entry, looked up, the tested form may be a part): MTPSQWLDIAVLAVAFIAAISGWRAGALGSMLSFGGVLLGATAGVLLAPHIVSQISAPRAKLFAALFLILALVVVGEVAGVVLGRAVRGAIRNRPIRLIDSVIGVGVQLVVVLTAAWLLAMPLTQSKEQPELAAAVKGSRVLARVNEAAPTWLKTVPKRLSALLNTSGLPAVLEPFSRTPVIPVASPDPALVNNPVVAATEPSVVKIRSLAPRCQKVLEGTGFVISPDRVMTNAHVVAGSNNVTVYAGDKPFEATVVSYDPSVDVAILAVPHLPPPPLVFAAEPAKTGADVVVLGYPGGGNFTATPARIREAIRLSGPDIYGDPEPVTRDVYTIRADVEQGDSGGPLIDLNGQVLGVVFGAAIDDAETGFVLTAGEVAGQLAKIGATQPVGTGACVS
Mtb FBA inh: Mtb fructose-bisphosphate aldolase inhibition. purified M. tuberculosis FBA, fluorescence read-out. actives 2.3% (n = 360,000). P9WQA3. inhibition, % at 1 µM; in the data active means inhibition above about 27%;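 further: 0% = vehicle and 100% = reference inhibitor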
Numbers without * were called inactive; ? = inconclusive; · = not tested or not shown; + = active, no number. Shown are actives, neighbours in structure and some others; about 3.5% of the full set was active somewhere.

SMILES	GDH-TPI inh	UGM FP inh	Mtb bLac sens	Rv3671c inh	Mtb FBA inh
COc1cc(/C=N/NC(=O)c2ccc3nc[nH]c3c2)ccc1O	59*	-1	5	-5	0
Cc1ccc(Nc2c(-c3ccc(N4CCOCC4)cc3)nc3ncccn23)cc1	31*	1	9	-2	3
O=c1cc(-c2ccccc2)c2ccc(O)c(CN3CCCCC3)c2o1	0	1	-2	4	8
CCN(CC)CCCN=C1N[C@@H](c2cccc(C(F)(F)F)c2)C(C(=O)OC)=C(C)N1CC	-10	-3	1	3	0
Oc1ccc(/C=N/NC(=S)Nc2cccnc2)c(O)c1O	37*	·	·	·	-9
CN1C[C@H](CO)C=C2c3cccc4[nH]cc(c34)C[C@H]21	9	2	-10	-4	172*
CCCCNc1c(-c2ccc(SC(C)CC)cc2)nc2cnccn12 (configuration not stated)	19	3	100	-2	40*
CC1CCc2c(sc(NC(=O)C3=COCCO3)c2C(N)=O)C1 (configuration not stated)	17	-2	?	-7	0
CN(C)c1ccc(-c2nnc(-c3ccccc3F)o2)cc1	33*	3	-2	4	22
CC(=O)Oc1ccc(/C=N\NC(=O)c2cc3c(ccc4ccccc43)o2)cc1	10	4	96	-7	5
S=c1nccc(-c2ccc3c(c2)CCO3)[nH]1	49*	0	81	1	4
Cc1snc(SCc2cccc(Cl)c2)c1C#N	5	1	-1	-15	-1
CC1(c2ccc(Cl)cc2)NC(=O)N(CC(=O)NC2CCCCC2)C1=O (configuration not stated)	-1	2	-5	-1	1
Nc1c(S(=O)(=O)c2ccccc2)c2nc3ccccc3nc2n1C1CC1	3	1	-8	3	18
O=C(CSc1ccccc1)Nc1ccc(-c2nc3ccccc3[nH]2)cc1	9	2	9	-18	0
COc1ccc2oc(=O)c(C(=O)Nc3ccccc3O)cc2c1	0	1	63	-1	-8
CC(=O)NS(=O)(=O)c1ccc(NC(=O)/C=C/c2cn(-c3ccccc3)nc2-c2ccccc2)cc1	43*	-2	36	-166	-4
CC1(OC(=O)c2ccco2)C(=O)C=C2C=C(C3CC3)OC=C2C1=O (configuration not stated)	6	0	13	6	-1
COc1ccc(-c2cc(=NC(CC(C)C)C(=O)O)c3cc(C)ccc3o2)cc1 (configuration not stated)	23	·	48	0	+
OCCC1CN(Cc2cc(F)ccc2-n2cccn2)CCN1C1CCCC1 (configuration not stated)	4	2	0	3	0
O=C(COc1ccc2c(c1)oc(=O)c1ccccc12)N[C@@H](Cc1ccccc1)C(=O)O	9	4	-6	-11	115*
COc1ccc(-c2cc3ccc(OCc4nn[nH]n4)cc3oc2=O)cc1OC	42*	0	2	-1	11
C/C(=N\Nc1ccc(Cl)c(C(=O)O)c1)c1ccc(N2CCOCC2)cc1	31*	3	-2	11	-3
O=S(=O)(N/N=C\C=C\c1ccccc1)c1ccccc1	31*	-1	12	8	-5
N#Cc1cc2cc3c(cc2nc1N1CCOCC1)OCO3	1	5	-9	-3	112*
SMILES	GDH-TPI inh	UGM FP inh	Mtb bLac sens	Rv3671c inh	Mtb FBA inh
NC(=S)N/N=C1\CC(c2ccc3c(c2)OCCO3)Oc2ccc(F)cc21 (configuration not stated)	40*	3	-11	-8	-2
CCOC(=O)c1[nH]c(C)c(C(=O)OCC(=O)NC(C)c2ccc(F)cc2)c1C (configuration not stated)	-2	1	-5	1	1
CCN1C(=O)/C(=C/c2ccc(N3CCCC3)cc2)NC1=S	9	-2	-1	-40	-25
COc1ccc([C@@H]2C[C@H]3[C@@H](CN2S(=O)(=O)c2ccccc2)C(=O)C[C@@H](c2ccccc2F)N3S(=O)(=O)c2ccc(C)cc2)cc1	0	·	·	·	-2
O=C(N/N=C\C=C\c1ccc2c(c1)OCO2)c1cccnc1	54*	0	2	5	1
Cc1cc(OCC(=O)Nc2ccccc2C(N)=O)c2c(C)cc(=O)oc2c1	0	0	-2	6	9
O=C(Oc1ccc2c(=O)c(Oc3ccc4ccccc4c3)coc2c1)c1cncc(Br)c1	3	-2	5	-12	30*
C#CCn1c2ccccc2c(=O)n1C(C)C	·	·	·	·	121*
Cc1c(CC(=O)NCC(=O)NCC(=O)O)c(=O)oc2cc3c(cc12)CCC(C)(C)O3	22	-1	-2	-3	194*

Assay outcomes deposited in PubChem by several laboratories.
